# Most compounds without a hit are left out; they make up all but 2.2% or so of the library.
# GC-B act – GC-B (human) receptor activation; P20594; HEK293-GC-B cells, CNP EC30, cGMP TR-FRET; 0% at EC30 CNP, 100% saturating CNP; activation, % at 10 µM; hit rate 0.11% among 370,000;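 active means activation at 10 µM reaching about 35% in either raw or pattern-adjusted values, limit read from the data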
# ADAM10 inh – inhibitors of human ADAM10; inhibition, % at 7 µM; hit rate 0.62% among 370,000; O14672; AID 720582; recombinant ADAM10, EDANS/DABCYL FRET peptide cleavage, 3 h;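 active means inhibition above a per-campaign cutoff equal to the mean of compounds falling between control-based bounds plus 3 SD, cut at about 20% in these data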;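 further: 0% = DMSO wells while the 100% control is not disclosed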
# Target sequence (O14672 214-748 limits assumed): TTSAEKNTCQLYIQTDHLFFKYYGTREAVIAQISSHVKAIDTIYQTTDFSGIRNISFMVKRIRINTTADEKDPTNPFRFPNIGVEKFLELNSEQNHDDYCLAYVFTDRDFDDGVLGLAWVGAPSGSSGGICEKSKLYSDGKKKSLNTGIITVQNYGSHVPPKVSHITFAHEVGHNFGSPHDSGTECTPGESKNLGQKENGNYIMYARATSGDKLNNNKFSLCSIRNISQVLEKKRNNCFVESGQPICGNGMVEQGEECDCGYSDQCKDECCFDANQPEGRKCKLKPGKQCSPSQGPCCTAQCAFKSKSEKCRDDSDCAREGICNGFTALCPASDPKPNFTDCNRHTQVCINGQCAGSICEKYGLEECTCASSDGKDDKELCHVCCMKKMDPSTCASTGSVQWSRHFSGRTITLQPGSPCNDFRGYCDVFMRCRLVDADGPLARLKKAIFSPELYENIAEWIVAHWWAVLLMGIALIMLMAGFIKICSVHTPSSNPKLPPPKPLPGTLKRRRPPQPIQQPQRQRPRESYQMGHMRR
# NPR1 activator – GC-A (human) enzyme activation | HEK293 GC-A cells, cGMP TR-FRET, EC30 ANP; 0% at EC30 ANP, 100% saturating ANP | hit rate 0.14% among 370,000 | AID 1671463 | activation, % at 10 µM; in the data active means activation above about 40%
# ADAM17 inh – ADAM17 inhibition, QFRET primary screen; P78536; recombinant ADAM17, EDANS/DABCYL FRET peptide cleavage; inhibition, % at 6.95 µM; hit rate 0.83% among 370,000; AID 720648;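 active means inhibition above the mean of compounds lying between control limits plus 3 SD, set per campaign, cut at about 8.5% in these data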;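 further: 0% = DMSO-only wells as the low control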
# proKLK7 act – activators of human kallikrein-7 zymogen; P49862; purified proKLK7, EDANS-DABCYL substrate fluorescence; 100% is mature enzyme control, 0% vehicle; activation, % at 7 µM; hit rate 0.9% among 370,000;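 active means activation above the mean of all tested compounds plus 3 SD, computed per campaign excluding outliers beyond control limits, cut at about 13% in these data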
# proKLK7 act conf – confirmation of human kallikrein-7 zymogen activators; shares compounds with proKLK7 act; activation, % at 7 µM; purified proKLK7, EDANS-DABCYL substrate fluorescence; scaled: vehicle 0, mature enzyme 100; AID 686949; hit rate 68% among 3,200;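 active means activation, as change over the incubation, above the mean of all tested compounds plus 3 SD, cut at about 13% in these data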
# EDANS interfere – counter-screen for kallikrein-7 activators: EDANS-DABCYL optical interference | shares compounds with proKLK7 act | EDANS-DABCYL substrate fluorescence interference, no enzyme, 4 h; solvent 0%, active enzyme control 100% | activation, % at 7 µM | hit rate 80% among 3,200 | AID 686952;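 active means activation above the all-compound mean plus 3 SD, ignoring values outside control-based bounds, cut at about 4.8% in these data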;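 further: value is the 4 h activation minus the activation read at time zero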
# EDANS interf – counter-screen for kallikrein-7 activators: EDANS-DABCYL interference, dose response. shares compounds with proKLK7 act. EDANS-DABCYL peptide fluorescence interference, no enzyme. EC50, µM. hit rate 20% among 250;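 active means compounds that raise the fluorescence signal in this interference counterscreen, with EC50 at or below 10 µM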;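 further: intact quenched peptide substrate alone read at 355 nm excitation and 520 nm emission; signal is fluorescence gain from T0 to T4 after four hours at room temperature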
# Active calls of the source: *; i = inactive; · = no result given.
SMILES,GC-B act,ADAM10 inh,NPR1 activator,ADAM17 inh,proKLK7 act,proKLK7 act conf,EDANS interfere,others
COc1ccc(OC)c(/C=N/NC(=O)CC(=O)NC2CCCCC2)c1,-5,i,-9,i,29*,4,23*,
COCCCNC(=O)C[C@H]1C[C@H](C(=O)N(C(C)C)C(C)C)[C@@]2(C)c3[nH]c4cc(-c5ccco5)ccc4c3CCN2C1=O,-6,i,-1,-142,137*,152*,146*,
Cc1cc(C)c2c(N)c(C(=O)NN3CC(=O)N(c4ccccc4)CC3=O)sc2n1,8,i,6,-288,109*,32*,38*,
Cc1cccn2c(=O)c3cc(C(=O)NCC4CCCO4)c(=N)n(C4CCCC4)c3nc12 (configuration not stated),-7,i,7,i,81*,-45,-56,
Cn1c(=O)c2cc(NC(=O)NCCc3ccccc3)ccc2n1Cc1ccc(F)cc1,2,i,1,i,16*,1,0,
C=C(C)Cn1c2ccc(NC(=O)CCOCC)cc2c(=O)n1C,4,i,2,i,24*,19*,22*,
CNC(=O)c1cc(Nc2nnc(-c3ccc(C)c(S(N)(=O)=O)c3)c3ccccc23)ccc1OC,3,-4,0,-5,212*,223*,136*,
COc1cccc2[nH]c3c(N4CCC5(CC4)OCCO5)ncnc3c12,-28,i,-2,i,39*,38*,45*,
C=CCN1C(C(=O)OC)CN(Cc2cn(Cc3ccc(F)cc3)nn2)CCS1(=O)=O (configuration not stated),-2,3,-1,-1,0,·,·,
COC(=O)C1Cc2c([nH]c3ccccc23)CN1 (configuration not stated),-5,-259,1,-60,19*,11,8.9*,
CC(OC(=O)c1ccccc1NCCO)C(=O)NC1CCCCC1C (configuration not stated),-6,i,1,-427,21*,19*,21*,
CCCc1cc(=O)oc2c(CN(CC)CC)c(O)c(Cl)cc12,0,i,3,i,53*,66*,68*,
COC(=O)c1cc(-c2cccc(OC(F)(F)F)c2)c(=O)n2c1CCC2,-3,-37,3,-14,1,·,·,
O=c1[nH]c(C2CCN(S(=O)(=O)Cc3ccccc3)CC2)nc2c1nnn2Cc1ccccc1,-3,-1,1,4,1,·,·,
O=C(Nc1ccc2nsnc2c1)NC1CCCCC1,2,i,2,-166,21*,28*,29*,
N#Cc1c(N)n(CCc2ccc(F)cc2)c2nc3ccccc3nc12,-10,i,14,i,32*,-48,-68,
Cc1ccc(C2CCC3(CCC(=O)N3CCO)CC2)cc1 (configuration not stated),9,1,2,-2,0,·,·,
COc1ccc(NC(=O)c2sc3nc(-c4cccnc4)ccc3c2N)cc1OC,9,-1,3,-2,56*,15*,16*,
CCOC(=O)[C@@]12CCCC=C1N(CCc1ccc(Cl)cc1)C(=O)[C@H]2CC(=O)NCC1CCCCC1,10,9,0,3,0,·,·,
CCC(=O)NNC(=S)NC(=O)c1ccc(C)cc1,5,3,5,1,-1,·,·,
CCOC(=O)CSc1nc2nc(Cl)c(Cl)nc2[nH]1,5,i,5,i,36*,30*,31*,
CCCC[C@H]1C2CC(OC(=O)Nc3cc(C)cc(C)c3)C(C2)[C@H]2CCCCN21 (some centres not stated),-2,3,-4,-1,0,·,·,
CN1CC=C(c2ccccc2)N(c2ccc(Br)cc2)C1=O,-3,-1,3,0,1,·,·,
CS(=O)(=O)N(CC(=O)Nc1cccc([N+](=O)[O-])c1)c1ccccc1,-3,1,0,0,0,·,·,
C=CCc1c(C)nc(-c2ccccc2)nc1N/N=C/c1ccncc1,-5,-6,-11,-1,1,·,·,
SMILES,GC-B act,ADAM10 inh,NPR1 activator,ADAM17 inh,proKLK7 act,proKLK7 act conf,EDANS interfere,others
FC(F)(F)c1nc2nc(Cl)c(Cl)nc2n1CCCN1CCOCC1,3,i,3,-286,25*,2,2,
CN1c2ccccc2Oc2nnc(N3CCN(Cc4ccccc4)CC3)cc21,-26,i,-43,-455,5,·,·,
CNc1nc(N)c([N+](=O)[O-])c(Nc2cccc(OC)c2)n1,-5,6,7,3,·,·,·,
O=c1nc2n(Cc3ccccc3)c3ccccc3cc-2c(=O)[nH]1,1,-495,-4,-136,8,·,·,
Nc1nc2ncccc2cc1C(=O)NCCc1cccs1,1,i,-2,-477,24*,22*,28*,
Cc1ccc2nc(-c3ccc(NC(=O)Cc4cccs4)cc3)[nH]c2c1,9,-270,4,-114,52*,8,3,
Cn1c(=O)c(Nc2ccc(Cl)cc2)c2c3c(cccc31)C(=O)c1ccccc1-2,10,2,11,-1,-1,·,·,
Cc1nn(-c2ccccc2)c2c1cc1c(=O)n(C)c(=O)nc-1n2-c1ccccc1F,-1,i,-2,-345,13*,18*,9.1*,EDANS interf=>70
COc1ccc(-n2nc(C(=O)NCC(=O)Nc3cc(OC)c(OC)c(OC)c3)c3ccccc3c2=O)cc1,4,9,2,-1,-8,·,·,
COC(=O)[C@]12C[C@H](CC(=O)NCc3cccs3)C(=O)N(Cc3ccco3)C1=C[C@H](COCc1ccccc1)O[C@@H]2C,3,-2,-2,-2,0,·,·,
COc1cc2ccc(=O)oc2cc1OCC(O)C(C)(C)O (configuration not stated),3,i,1,i,21*,33*,48*,
Cc1cc(N2CCCC2)nc2ccc(NC(=S)NCCCOC(C)C)cc12,0,i,13,-195,16*,14*,12*,EDANS interf=>70
CC(C)(C)OC(=O)N(Cc1ccccc1)Cc1ccccc1OCc1cccc(NC(=O)C2CCC2)c1,0,-8,0,-3,0,·,·,
CCOc1ccc(-c2cncc3nccn23)cc1,-1,i,4,i,17*,33*,36*,
O=C(Nc1cccc2c1C(=O)NC2=O)c1ccc(S(=O)(=O)N2CCCC2)cc1,-4,-189,1,-80,22*,258*,264*,
COC(=O)COc1ccccc1C(N)=O,2,-13,4,-5,0,·,·,
O[C@H](COc1ccc(OC(F)(F)F)cc1)CN1CCC(C(O)(c2ccccc2)c2ccccc2)CC1,-9,5,-7,5,0,·,·,
Cc1nn(-c2cc(N3CCCCC3)ccc2[N+](=O)[O-])c(=O)c2ccccc12,9,-1,4,-2,0,·,·,
COC(=O)c1cc(-c2ccc(OC)cc2)nc2nc(SC)[nH]c(=O)c12,-5,-491,0,-196,25*,21*,17*,EDANS interf=>70
CONC(=O)c1ccc(-c2cccc3nccn23)cc1,2,-123,-1,-29,13*,6,12*,

# Screening data deposited in PubChem by several laboratories.
